Experimental data published in PubChem BioAssay (NCATS).
Unmarked numbers belong to inactive results. Calls of active or inactive are those of the source. No stated cut-off is given here; in the data, active means potency below about 10 µM; inactive means the rest.

These molecules were tested against Lysosomal acid glucosylceramidase (Homo sapiens) (UniProt P04062) (assay: Glucocerebrosidase-p2 (AID 348)). Conditions: purified GBA, blue fluorogenic substrate, 40 min.
Description: Beta-glucocerebrosidase catalyzes the hydrolysis of beta-glucocerebroside to glucose and ceramide. The inherited deficiency of beta-glucocerebrosidase results in Gaucher disease, which is characterized by a wide variety of symptoms including hepatosplenomegaly, anemia, thrombocytopenia, bony lesions and bone marrow infiltration with characteristic storage cells, known as Gaucher cells. There are also forms of the disorder affecting the central nervous system. Patients with the same genotypes can manifest with diverse clinical presentations and it is believed that improper folding and trafficking of beta-glucocerbrosidase may contribute to the phenotypes observed.
Low molecular weight molecules, acting as chaperones, may potentially restore trafficking of misfolded beta-glucocerebrosidase from the endoplasmic reticulum to the lysosomes, thereby enhancing functional lysosomal beta-glucocerebrosidase activity.
Using normal beta-glucocerebrosidase, an assay was developed to screen for small molecule inhibitors that could potentially act as molecular chaperones on the mutant forms [developed with NIH investigator Dr. Ellen Sidransky#s laboratory]. Two pro-fluorescent substrates were chosen for two screens against a small molecule library. One beta-glucocerebrosidase assay used Resorufin beta-D-Glucopyranoside (Marker Gene Technology Inc.), generating a red fluorescent product. The second assay used […] fluorescent product. The Km for the Resorufin beta-D-Glucopyranoside and Fluorescein di-beta-D-Glucopyranoside were determined to be 71.2 uM and 855 uM, respectively. The IC50 values of Conduritol B Epoxide, a known glucocerebrosidase inhibitor, were determined to be 87.5 uM and 117 uM, respectively. The use of two difference pro-fluorescent substrates in the screens helped to eliminate false positives. All compounds were screened in a titration series resulting in AC50s (e.g., IC50s or EC50s). Data normalization and AC50 calculations were accomplished using GeneData software.
NCGC Assay Protocol Summary
Both enzyme and substrate were diluted in buffer composed of 50mM citric acid/KH2PO4, 10mM sodium taurocholate and 0.01% tween-20 at pH 5.9. The final concentration of the enzyme was 0.2 nM in both assays. The compound library was titrated in 7 to 15 concentrations for the primary screens with a final concentration ranging from 0.6 nM to 50 uM. This particular assay protocol is for the "blue" substrate, and it was performed in 1536-well plate format as follows:
Blue fluorescence substrate assay:
1 uL substrate (final concentration of 80 uM)
Incubate at room temperature (RT) for 40 minutes
3 uL stop solution (1 M NaOH and 1 M glycine in water)
Read the plate in Viewlux plate reader (Ex=365(10) and Em=440(10)).
Potency means the concentration at half of the fitted maximal effect.

Lysosomal acid glucosylceramidase (Homo sapiens), sequence (P04062 whole entry, looked up): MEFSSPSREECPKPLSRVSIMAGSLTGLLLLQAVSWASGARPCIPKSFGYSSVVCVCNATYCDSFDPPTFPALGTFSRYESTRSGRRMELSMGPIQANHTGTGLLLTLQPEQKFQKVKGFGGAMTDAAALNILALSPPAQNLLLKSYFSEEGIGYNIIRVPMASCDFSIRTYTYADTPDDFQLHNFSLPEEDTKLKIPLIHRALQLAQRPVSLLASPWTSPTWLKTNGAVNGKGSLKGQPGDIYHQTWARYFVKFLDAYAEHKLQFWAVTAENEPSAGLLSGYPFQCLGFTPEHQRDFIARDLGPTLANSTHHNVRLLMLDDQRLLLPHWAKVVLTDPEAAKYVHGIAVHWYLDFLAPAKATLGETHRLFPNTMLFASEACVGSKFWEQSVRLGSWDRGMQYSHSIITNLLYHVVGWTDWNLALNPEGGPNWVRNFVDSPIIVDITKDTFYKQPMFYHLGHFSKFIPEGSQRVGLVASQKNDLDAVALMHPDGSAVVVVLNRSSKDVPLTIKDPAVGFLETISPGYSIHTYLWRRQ

Compound	Potency
O=C(c1csnn1)N1CCC[C@@]2(CCN(Cc3cc(C(F)(F)F)cc(C(F)(F)F)c3)C2)C1	> 11.4 µM
COCCn1c(=O)cnc2cnc(N3CCOCC3)nc21	> 11.4 µM
COCCn1c(=O)c(-c2cccc(Cl)c2)nc2cncnc21	> 11.4 µM
O=c1c(-c2cc(F)cc(F)c2)nc2cnc(Oc3ccccc3)nc2n1C1CC1	> 11.4 µM
CCNc1ncc2nc(-c3cn(C)c4ccccc34)c(=O)n(CCC#N)c2n1	> 11.4 µM
O=C(c1ccncc1)N1CCC[C@@]2(CCN(Cc3cc(C(F)(F)F)cc(C(F)(F)F)c3)C2)C1	> 11.4 µM
CC(C)CN1CCC2(CC1)CCN(S(=O)(=O)c1ccccc1)CC2	> 11.4 µM
N#CCCn1c(=O)c(-c2cc(F)cc(F)c2)nc2cnc(Nc3ccccc3)nc21	> 11.4 µM
COCCn1c(=O)c(-c2cccs2)nc2cnc(N3CCN(C)CC3)nc21	> 11.4 µM
CN(C)Cc1ccccc1-c1ccc2ncnc(N3CCOCC3)c2c1	> 11.4 µM
O=C(c1cnccn1)N1CCC2(CCN(Cc3ccccc3)CC2)CC1	> 11.4 µM
CN(C)C(=O)c1ccc(-c2ccc3ncnc(Nc4ccccc4)c3c2)cc1	> 11.4 µM
COCC(=O)N1CCC2(CC1)CN(c1cccc(-c3ccccc3)c1)C2	> 11.4 µM
Cn1c(=O)c(-c2cc(F)cc(F)c2)nc2cncnc21	> 11.4 µM
COc1cccc(-c2cc(NCCc3c[nH]c4ccc(OC)cc34)ncn2)c1	> 11.4 µM
N#Cc1ccccc1-c1ccc2ncnc(NCCN3CCOCC3)c2c1	> 11.4 µM
Cc1noc(C)c1C(=O)N1CCC2(CCCN(c3ccncc3)C2)CC1	> 11.4 µM
COC(=O)N1CCC2(CC1)CCN(c1ccncc1)CC2	> 11.4 µM
COc1ccc2[nH]cc(CCNc3ccnc(-c4ccoc4)n3)c2c1	> 11.4 µM
CC(=O)NCCNc1nc(-c2ccc(C(=O)N(C)C)cc2)nc2ccccc12	> 11.4 µM

Compound	Potency
O=C(c1cc(C(F)(F)F)cc(C(F)(F)F)c1)N1CCC2(CCN(Cc3ccncc3)CC2)CC1	> 11.4 µM
c1ccc(-c2ccc(N3CC[C@@]4(CCCNC4)C3)cc2)cc1	> 11.4 µM
O=C(Nc1cccc(F)c1)N1CC[C@@]2(CCCN(C(=O)c3cnccn3)C2)C1	> 11.4 µM
COc1ccccc1-c1cncnc1NCc1cccs1	> 11.4 µM
N#CCCn1c(=O)c(CCc2ccccc2)nc2cnc(Nc3ccccc3)nc21	> 11.4 µM
Cn1cccc1C(=O)N1CCC2(CC1)CN(Cc1ccc(C#N)cc1)C2	> 11.4 µM
CCNc1ncc2nc(-c3cn(C)c4ccccc34)c(=O)n(C[C@H]3CCCO3)c2n1	> 11.4 µM
O=c1c(-c2ccc(Cl)cc2)nc2cnc(N3CCOCC3)nc2n1Cc1ccc(F)cc1	> 11.4 µM
N#Cc1cccc(-c2nc(NCc3cccnc3)c3ccccc3n2)c1	> 11.4 µM
Cn1cccc1C(=O)N1CCC2(CCCN(Cc3nccs3)C2)CC1	> 11.4 µM
CN(C)Cc1ccccc1-c1cc(NCc2ccccc2)ncn1	> 11.4 µM
COc1cccc(-c2cc(NCc3ccccc3OC)ncn2)c1	> 11.4 µM
O=c1c(-c2cc(F)cc(F)c2)nc2cnc(N3CCNCC3)nc2n1Cc1ccc(F)cc1	> 11.4 µM
COc1cccc(-c2cncnc2NCCc2cnc[nH]2)c1	> 11.4 µM
COc1ccccc1CN1CCCC2(CCN(C(=O)c3csnn3)CC2)C1	> 11.4 µM
Fc1ccc(Nc2nc(-c3ccoc3)nc3ccccc23)cc1	7.43 µM (active)
CN(C)c1ccc(-c2cncnc2NCc2cccnc2)cc1	> 11.4 µM
CC(=O)NCCNc1nc(-c2c(C)noc2C)nc2ccccc12	> 11.4 µM
N#Cc1ccc(CN2CC3(CCN(C(=O)c4cnccn4)CC3)C2)cc1	> 11.4 µM
O=C(c1cccc(F)c1)N1CCC[C@@]2(CCN(c3cccc(-c4ccccc4)c3)C2)C1	> 11.4 µM
